From PubChem BioAssay (NCI)
This is part of a sample that, as a whole, favours compounds with a hit. Of some 79,000 tested, about 15% had one in any assay. The source made the active and inactive calls. Cut-off read from the data, not from the text of the source: active = growth inhibition above about 70%; inactive = the rest.

Legend:
[1] = NCI Yeast Anticancer Drug Screen. Data for the wt1 strain (AID 149);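 note: 0% = growth of vehicle-treated wt1 cultures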; conditions: S. cerevisiae wt1 strain (SPY 50644) growth inhibition, stronger effect = higher value
Method in brief: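 Growth inhibition read against vehicle controls after compound exposure of the wt1 yeast strain.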

[2] = NCI Yeast Anticancer Drug Screen. Data for the mgt1 strain (AID 153); conditions: S. cerevisiae mgt1 mutant growth inhibition, stronger effect = higher value
Method in brief: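 In the mgt1 strain, test compounds were added and growth inhibition was determined relative to vehicle-treated controls.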

[3] = NCI Yeast Anticancer Drug Screen. Data for the rad50 strain (AID 155);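 note: 0% = growth of vehicle-only cultures of the same strain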; conditions: S. cerevisiae rad50 strain growth inhibition, stronger effect = higher value
Method in brief: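 Readout: growth inhibition relative to vehicle-treated cultures. Compound exposure was carried out in a genetically defined yeast strain deficient in DNA damage repair.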

[4] = NCI Yeast Anticancer Drug Screen. Data for the mec2-1 strain (AID 157); conditions: S. cerevisiae mec2-1 strain, stronger effect = higher value
Method in brief: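 Each compound was tested on mec2-1 yeast, a strain altered in DNA damage repair or cell cycle control. Growth inhibition is reported relative to vehicle.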

[5] = NCI Yeast Anticancer Drug Screen. Data for the rad14 strain (AID 159);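 note: 0% = growth of vehicle-treated control cultures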; conditions: S. cerevisiae rad14 strain growth inhibition, stronger effect = higher value
Method in brief: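 Growth inhibition vs vehicle controls; genetically altered yeast strain (DNA damage repair defect) treated with test compounds.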

[6] = NCI Yeast Anticancer Drug Screen. Data for the sgs1 mgt1 strain (AID 161);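 note: 0% = growth of cultures given vehicle only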; conditions: S. cerevisiae sgs1 mgt1 strain, stronger effect = higher value
Method in brief: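 Test agents were incubated with a DNA-repair-mutant yeast strain. Growth was then read and compared against vehicle-treated controls.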

[7] = NCI Yeast Anticancer Drug Screen. Data for the CLN2oe strain (AID 163);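 note: 0% = growth of vehicle-only control cultures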; conditions: S. cerevisiae CLN2oe strain, stronger effect = higher value
Method in brief: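 First, the altered yeast strain was treated with each compound; second, its growth was measured; finally, inhibition was derived by comparison with vehicle controls.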

[8] = NCI Yeast Anticancer Drug Screen. Data for the cln2 rad14 strain (AID 165);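 note: 0% = growth equal to vehicle treated cultures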; conditions: S. cerevisiae cln2 rad14 strain, stronger effect = higher value
Method in brief: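 Test compounds were added to cln2 rad14 yeast cultures; inhibition of growth was then determined by comparison with vehicle treatment.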

[9] = NCI Yeast Anticancer Drug Screen. Data for the bub3 strain (AID 167); conditions: S. cerevisiae bub3 mutant strain, stronger effect = higher value
Method in brief: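 Readout: yeast growth inhibition, expressed relative to vehicle-only wells. The test organism is a mutant strain from a panel with lesions in DNA repair or checkpoint genes.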

[10] = NCI Yeast Anticancer Drug Screen. Data for the wt2 strain (AID 169);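 note: 0% = growth of vehicle-treated yeast cultures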; conditions: S. cerevisiae wt2 strain growth inhibition, stronger effect = higher value
Method in brief: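 The panel's yeast strains carry defined changes in DNA repair or cell cycle genes. Each strain is grown with compound, and growth loss is scored relative to vehicle.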

[11] = NCI Yeast Anticancer Drug Screen. Data for the sgs1 strain (AID 173);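 note: 0% = growth of vehicle-only control cultures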; conditions: S. cerevisiae sgs1 mutant, stronger effect = higher value
Method in brief: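 Vehicle-treated cultures served as reference for growth inhibition of a yeast strain altered in DNA damage repair or cell cycle control after compound exposure.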

[12] = NCI Yeast Anticancer Drug Screen. Data for the mlh1 rad18 strain (AID 175); conditions: S. cerevisiae mlh1 rad18 strain growth inhibition, stronger effect = higher value
Method in brief: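 Inhibition values reflect reduced growth of mutant yeast versus vehicle-treated controls following compound exposure; the mutations affect DNA damage repair.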

[13] = NCI Yeast Anticancer Drug Screen. Data for the rad18 strain (AID 177); conditions: S. cerevisiae rad18 mutant growth inhibition, stronger effect = higher value
Method in brief: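 Steps: expose repair-mutant yeast to compound; measure growth; express as inhibition relative to vehicle control.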

[14] = NCI Yeast Anticancer Drug Screen. Data for the rad50EPP+ strain (AID 151);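 note: 0% = growth of vehicle-treated control cultures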; conditions: S. cerevisiae rad50 mutant strain, stronger effect = higher value
Method in brief: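 Genetically defined yeast (rad50EPP+, DNA damage repair alteration) is grown with compound, and inhibition of growth is expressed relative to vehicle-treated controls.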

[15] = NCI Yeast Anticancer Drug Screen. Data for the mlh1 strain (AID 171);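 note: 0% = growth of vehicle-treated control cultures of the same strain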; conditions: S. cerevisiae mlh1 strain growth inhibition, stronger effect = higher value
Method in brief: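 Inhibition values reflect reduced yeast growth in the presence of compound, referenced to vehicle controls, using a strain chosen for its alteration in DNA repair or cell cycle control.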

[16] = at 5.0 µM (retest, dose inferred, filed as 0.5)
[17] = at 50.0 µM (retest, dose inferred, filed as 5.0)

Measured: growth inhibition

COc1cc([C@@H]2c3cc4c(cc3[C@@H](NC(=O)NO)[C@H]3COC(=O)[C@H]23)OCO4)cc(OC)c1O
active: [3]; [17] 79% | [3]; at 50.0 µM 71.5% | [3]; at 100.0 µM 86%
inactive: [1]; at 1.2 µM -3% | [1]; at 3.7 µM -2% | [1]; at 11.0 µM 1% | [1]; at 33.0 µM -1% | [1]; at 100.0 µM 4% | [2]; at 1.2 µM -5% | [2]; at 3.7 µM -3% | [2]; at 11.0 µM -2% | [2]; at 33.0 µM 14% | [2]; at 100.0 µM 4% | [3]; at 1.2 µM 0% | [3]; at 3.7 µM 1% | [3]; [16] 13% | [3]; at 11.0 µM 10% | [3]; at 33.0 µM 47% | [4]; at 1.2 µM -1% | [4]; at 3.7 µM 1% | [4]; [16] 7% | [4]; at 11.0 µM 0% | [4]; at 33.0 µM 1% | [4]; [17] -13% | [4]; at 50.0 µM -12.1% | [4]; at 100.0 µM 17% | [5]; at 1.2 µM -4% | [5]; at 3.7 µM -4% | [5]; at 11.0 µM -6% | [5]; at 33.0 µM -2% | [5]; at 100.0 µM 8% | [6]; [16] -2% | [6]; [17] 2% | [6]; at 50.0 µM -3.9% | [7]; at 1.2 µM -2% | [7]; at 3.7 µM -7% | [7]; at 11.0 µM -1% | [7]; at 33.0 µM -12% | [7]; at 100.0 µM 0% | [8]; [16] 6% | [8]; [17] 9% | [8]; at 50.0 µM 1.4% | [9]; at 1.2 µM -3% | [9]; at 3.7 µM -3% | [9]; [16] 3% | [9]; at 11.0 µM -2% | [9]; at 33.0 µM -4% | [9]; [17] -13% | [9]; at 50.0 µM -5.95% | [9]; at 100.0 µM -3% | [10]; at 1.2 µM 0% | [10]; at 3.7 µM 0% | [10]; at 11.0 µM 3% | [10]; at 33.0 µM 2% | [10]; at 100.0 µM 5% | [11]; at 1.2 µM -1% | [11]; at 3.7 µM 1% | [11]; at 11.0 µM 3% | [11]; at 33.0 µM 3% | [11]; at 100.0 µM 12% | [12]; [16] 5% | [12]; [17] -14% | [12]; at 50.0 µM 12.7% | [13]; at 1.2 µM -2% | [13]; at 3.7 µM -1% | [13]; at 11.0 µM 17% | [13]; at 33.0 µM -1% | [13]; at 100.0 µM 8%

O=[N+]([O-])c1cccc2nc3ccccc3c(NCCCN3CCCCC3)c12
inactive: [1]; at 1.2 µM 3% | [1]; at 3.7 µM 13% | [2]; at 1.2 µM 12% | [2]; at 3.7 µM 45% | [7]; at 1.2 µM -3% | [7]; at 3.7 µM 45% | [9]; at 1.2 µM -14% | [9]; at 3.7 µM 21% | [9]; [16] 22% | [10]; at 1.2 µM 1% | [10]; at 3.7 µM 39% | [15]; at 1.2 µM 10% | [15]; at 3.7 µM 50%
active: [1]; at 11.0 µM 80% | [1]; at 33.0 µM 96% | [1]; at 100.0 µM 97% | [14]; at 1.2 µM 83% | [14]; at 3.7 µM 96% | [14]; at 11.0 µM 98% | [14]; at 33.0 µM 98% | [14]; at 100.0 µM 99% | [2]; at 11.0 µM 94% | [2]; at 33.0 µM 98% | [2]; at 100.0 µM 99% | [3]; at 1.2 µM 71% | [3]; at 3.7 µM 89% | [3]; [16] 89% | [3]; at 11.0 µM 94% | [3]; at 33.0 µM 96% | [3]; [17] 98% | [3]; at 50.0 µM 96.7% | [3]; at 100.0 µM 97% | [4]; at 1.2 µM 73% | [4]; at 3.7 µM 94% | [4]; [16] 97% | [4]; at 11.0 µM 97% | [4]; at 33.0 µM 97% | [4]; [17] 99% | [4]; at 50.0 µM 98.2% | [4]; at 100.0 µM 98% | [5]; at 1.2 µM 98% | [5]; at 3.7 µM 98% | [5]; at 11.0 µM 98% | [5]; at 33.0 µM 99% | [5]; at 100.0 µM 98% | [6]; [16] 92% | [6]; [17] 98% | [6]; at 50.0 µM 97% | [7]; at 11.0 µM 89% | [7]; at 33.0 µM 95% | [7]; at 100.0 µM 98% | [8]; [16] 99% | [8]; [17] 99% | [8]; at 50.0 µM 97.5% | [9]; at 11.0 µM 90% | [9]; at 33.0 µM 97% | [9]; [17] 98% | [9]; at 50.0 µM 96.8% | [9]; at 100.0 µM 98% | [10]; at 11.0 µM 89% | [10]; at 33.0 µM 97% | [10]; at 100.0 µM 98% | [15]; at 11.0 µM 92% | [15]; at 33.0 µM 97% | [15]; at 100.0 µM 99% | [12]; [16] 97% | [12]; [17] 99% | [12]; at 50.0 µM 98% | [13]; at 1.2 µM 96% | [13]; at 3.7 µM 95% | [13]; at 11.0 µM 97% | [13]; at 33.0 µM 98% | [13]; at 100.0 µM 99%
